The source made the active and inactive calls. The calls were made as follows: active = hit-call score of the fitted dose curve at least 0.9, where 1 is the maximum; inactive = score below 0.9.
Experiments:
Conditions in all cases: primary human HUVEC with PBMC; actives raise or lower the signal
[1] = read-out: Macrophage colony-stimulating factor (MCSF), CSF1 (gene 1435); assay: BSK_LPS_MCSF: BioMAP Diversity Plus: LPS Assay for Macrophage colony-stimulating factor (MCSF) Biomarker Activity (AID 2283083)
Method in brief: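 HUVEC–PBMC co-culture, M-CSF measured by ELISA 24 h after chemical dosing. Fitted in both directions relative to DMSO as negative control; overt cytotoxicity assessed by SRB total-protein staining in parallel cultures.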

[2] = read-out: Tissue Factor, F3 (gene 2152); assay: BSK_LPS_TissueFactor: BioMAP Diversity Plus: LPS Assay for Tissue Factor Biomarker Activity (AID 2283084)
Method in brief: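 Human umbilical vein endothelial cells co-cultured with PBMC were dosed with compound. Cell-surface CD142 was measured by ELISA 24 h later. Activity was fitted bidirectionally against DMSO, with SRB total-protein staining in parallel cultures for cytotoxicity.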

[3] = read-out: Tumor necrosis factor (Homo sapiens) (UniProt P01375); assay: BSK_LPS_TNFa: BioMAP Diversity Plus: LPS Assay for Tumour Necrosis Factor alpha (TNFa) Biomarker Activity (AID 2283085)
Method in brief: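 Human umbilical vein endothelial cells co-cultured with PBMC and stimulated with LPS. TNFa was measured by ELISA 24 h after chemical dosing, fitted bidirectionally relative to DMSO.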

[4] = read-out: Vascular cell adhesion molecule 1 (VCAM1), VCAM1 (gene 7412); assay: BSK_LPS_VCAM1: BioMAP Diversity Plus: LPS Assay for Vascular cell adhesion molecule 1 (VCAM1) Biomarker Activity (AID 2283086)
Method in brief: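 Human umbilical vein endothelial cells co-cultured with PBMC and stimulated with LPS; VCAM-1 measured by ELISA 24 h after dosing. Bidirectional curve fitting against DMSO baseline; cytotoxicity tracked in parallel by SRB total-protein staining.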

[5] = read-out: CD38, CD38 (gene 952); assay: BSK_SAg_CD38: BioMAP Diversity Plus: SAg Assay for CD38 Biomarker Activity (AID 2283087)
Method in brief: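 Human HUVEC plus PBMC co-culture stimulated with superantigen; CD38 measured by ELISA 24 h after chemical dosing. Fluorescence read-out, bidirectional fit against DMSO; cytotoxicity tracked in parallel by SRB and Alamar Blue.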

[6] = read-out: CD40, CD40 (gene 958); assay: BSK_SAg_CD40: BioMAP Diversity Plus: SAg Assay for CD40 Biomarker Activity (AID 2283088)
Method in brief: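 HUVEC plus PBMC co-culture, superantigen-activated, with CD40 read by ELISA 24 h after dosing. Curves fitted in both directions against DMSO. Overt cytotoxicity checked by parallel SRB total-protein staining.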

[7] = read-out: CD69, CD69 (gene 969); assay: BSK_SAg_CD69: BioMAP Diversity Plus: SAg Assay for CD69 Biomarker Activity (AID 2283089);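 as to AC50: cell surface CD69 protein quantified by ELISA with fluorescence detection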
Method in brief: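 Endothelial/PBMC co-culture; chemical added; 24 h incubation; CD69 ELISA with fluorescence detection; bidirectional fit vs DMSO.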

[8] = read-out: Monocyte Chemoattractant Protein-1 (MCP1), CCL2 (gene 6347); assay: BSK_SAg_MCP1: BioMAP Diversity Plus: SAg Assay for Monocyte Chemoattractant Protein-1 (MCP1) Biomarker Activity (AID 2283090)
Method in brief: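 MCP-1 levels in the endothelial–PBMC SAg co-culture were quantified by ELISA at 24 h post-dosing; both increases and decreases versus DMSO scored. Cytotoxicity monitored by SRB total protein in parallel cultures.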

[9] = read-out: E-selectin (Homo sapiens) (UniProt P16581); assay: BSK_SAg_Eselectin: BioMAP Diversity Plus: SAg Assay for Eselectin Biomarker Activity (AID 2283091)
Method in brief: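 Human umbilical vein endothelial cells co-cultured with peripheral blood mononuclear cells, SAg system. E-selectin is measured by ELISA 24 h after dosing and fitted bidirectionally against DMSO. Cytotoxicity is checked by SRB staining of parallel cultures.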

Measured: AC50

Tumor necrosis factor (Homo sapiens), sequence (P01375 whole entry, looked up): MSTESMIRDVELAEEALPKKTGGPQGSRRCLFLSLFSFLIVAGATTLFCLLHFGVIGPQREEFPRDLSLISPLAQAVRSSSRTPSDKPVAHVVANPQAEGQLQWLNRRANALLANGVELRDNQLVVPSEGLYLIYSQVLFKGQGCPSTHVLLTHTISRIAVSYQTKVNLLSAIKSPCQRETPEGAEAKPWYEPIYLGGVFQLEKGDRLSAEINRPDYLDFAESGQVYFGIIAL
E-selectin (Homo sapiens), sequence (P16581 whole entry, looked up): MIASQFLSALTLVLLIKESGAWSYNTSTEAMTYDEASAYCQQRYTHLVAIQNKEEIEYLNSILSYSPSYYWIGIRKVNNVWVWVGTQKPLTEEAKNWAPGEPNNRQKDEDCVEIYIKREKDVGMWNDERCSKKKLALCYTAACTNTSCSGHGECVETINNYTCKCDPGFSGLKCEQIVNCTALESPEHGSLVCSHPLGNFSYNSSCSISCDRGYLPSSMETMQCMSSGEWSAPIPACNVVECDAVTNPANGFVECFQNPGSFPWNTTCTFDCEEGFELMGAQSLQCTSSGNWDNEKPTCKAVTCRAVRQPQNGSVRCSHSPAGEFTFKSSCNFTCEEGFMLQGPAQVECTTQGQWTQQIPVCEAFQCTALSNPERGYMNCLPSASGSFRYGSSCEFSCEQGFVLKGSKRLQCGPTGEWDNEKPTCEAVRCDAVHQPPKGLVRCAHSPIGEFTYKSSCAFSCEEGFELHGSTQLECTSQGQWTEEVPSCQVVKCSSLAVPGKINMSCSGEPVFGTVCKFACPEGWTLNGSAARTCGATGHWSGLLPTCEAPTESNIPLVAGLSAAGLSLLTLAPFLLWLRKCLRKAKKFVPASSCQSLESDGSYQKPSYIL

NCCNCCN
inactive: all assays above

C=C(C)C(=O)O[C@H]1C[C@@H]2CC[C@@]1(C)C2(C)C
active: [1] 29.9 µM | [2] 36.8 µM | [4] 30.6 µM | [5] 33.8 µM | [6] 31.8 µM | [7] 30.8 µM | [8] 34.1 µM | [9] 34 µM
inactive: [3]

CC(C)Oc1ccccc1O
inactive: all assays above

O=C(O)c1ccc([N+](=O)[O-])cc1
inactive: all assays above

CC(=O)O[C@]1(C(C)=O)CC[C@H]2[C@@H]3C[C@H](C)C4=CC(=O)CC[C@]4(C)[C@H]3CC[C@@]21C
inactive: all assays above

CNC[C@H](O)c1cccc(O)c1
inactive: all assays above

OC1OC[C@@H](O)[C@H](O)[C@H]1O (stereo partly drawn)
inactive: all assays above

CC1CCC(C(C)CS)CC1S (stereo not drawn)
inactive: [3]
active: [1] 36.4 µM | [2] 30.9 µM | [4] 34.8 µM | [5] 32.8 µM | [6] 31.6 µM | [7] 30.8 µM | [8] 32.6 µM | [9] 30.8 µM

CC[Si](OC(C)=O)(OC(C)=O)OC(C)=O
inactive: all assays above

O=C(O)C[C@H](O)C[C@H](O)/C=C/c1c(C2CC2)nc2ccccc2c1-c1ccc(F)cc1
active: [3] 3.17 µM | [6] 0.216 µM | [7] 0.109 µM | [9] 0.00197 µM
inactive: all other assays above

O=C(O)c1cn(-c2ccc(F)cc2)c2cc(N3CCNCC3)c(F)cc2c1=O
inactive: all assays above

COc1cc(C=O)ccc1OC(=O)C(C)C
inactive: all assays above

Cc1ccc(O)c(C(C)(C)C)c1
active: [1] 36.9 µM | [2] 30.4 µM | [3] 34.8 µM | [4] 36.8 µM | [5] 37 µM | [6] 35.5 µM | [7] 30.9 µM | [8] 36.6 µM | [9] 37.5 µM

Nc1cc([N+](=O)[O-])ccc1O
inactive: all assays above

CC(=O)/C=C/C1=C(C)CCCC1(C)C
inactive: all assays above

CC(C)c1ccc(C(C)C)cc1
inactive: all assays above

O=P(c1ccccc1)(c1ccccc1)c1ccccc1
inactive: all assays above

O=C(O)c1cn(C2CC2)c2cc(N3CCNCC3)c(F)cc2c1=O
not listed: [1]
inactive: all other assays above

OC[C@H]1O[C@H](O[C@]2(CCl)O[C@H](CCl)[C@@H](O)[C@@H]2O)[C@H](O)[C@@H](O)[C@H]1Cl
inactive: all assays above

c1ccc2c(c1)c1cccc3ccc4cccc2c4c31
active: [2] 0.369 µM
inactive: all other assays above

O=C1CCCCCCCCCCCCCCO1
active: [4] 23.5 µM | [7] 20 µM
inactive: all other assays above

CCc1c(C)cc(N)c(CC)c1N
inactive: all assays above

CCCCCCCCCCCCCCCCCC(=O)OCC(CC)CCCC (stereo not drawn)
inactive: all assays above

Cc1ccc2n[nH]nc2c1
inactive: all assays above

COC(=O)c1ccc(C)cc1
inactive: all assays above

CCC(=O)OCc1ccccc1
inactive: all assays above

Source: PubChem BioAssay (EPA / NIEHS)
